# Bioassay records as filed in PubChem BioAssay.
# Compounds with a hit are over-represented: about 7.9% of the library has one in this group of screens.
# HCV inh: HCV inhibition | Huh7.5.1 HCVcc-Cre infection, luciferase reporter, 44 h | Potency, µM (top dose mostly 41.8 µM), for the others: at the top dose activity change, negative = inhibition, most hits filed as inhibitors | 340,000 compounds, 3.4% hits | AID 651820; active means well fitted inhibition curve with a large enough effect; inconclusive means small, poorly fitted or top-dose-only effect, or another doubt; inactive means no such curve, though single readings can be large or run the other way; further: potency means the concentration at half of the fitted maximal effect
#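 Infectious HCVcc-Cre (~0.5 moi) was added to cells just after compound, with cells seeded 4 h earlier at 1,000 per well. Luciferase activity after 44 h culture reported infection; substrate was incubated 15 min at room temperature before reading.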
# Marburg entry inh: inhibitors of Marburg virus binding or cell entry. Marburg virus pseudotyped entry inhibition, cell reporter. Potency, µM (doses to about 37.8 µM), for the others: at the top dose activity change, negative = inhibition, actives largely listed as inhibitors. 300,000 compounds, 1.8% hits; calls by dose curve; tested in HEK293 cells; further: potency means the concentration at half of the fitted maximal effect
# HCMV antiviral: blocks human cytomegalovirus replication; 410,000 compounds, 4.5% hits; activity change, negative = inhibition, % at 57.5 µM; HFF cells, HCMV-luciferase reporter, 72 h; hits give low values; in the data active means activity change below about -60%; inconclusive means no clear call, values can overlap the other calls; inactive means above about -39%
#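 Steps: HFFs plated, 16 h 37C; compounds added; HCMV-luciferase added to MOI 1 PFU/cell; 72 h 37C; OneGlo reagent, 5 min room temperature; luminescence read, normalized to controls.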
# FMDV antiviral: blocks foot and mouth disease virus. FMDV antiviral cell-based qHTS. Potency, µM (doses to about 57.9 µM), inactives show top-dose activity change, negative = inhibition, most hits filed as inhibitors. AID 1159524. 410,000 compounds, 1.2% hits; calls by dose curve; tested in HEK293T cells; further: read-out not given here; potency means the concentration at half of the fitted maximal effect; nearly all actives have a fitted effect of over 45% in size
# Lassa entry inh: inhibitors of Lassa virus binding or cell entry; AID 540256; 300,000 compounds, 1.2% hits; Potency, µM (titrated, usually from 37.9 µM), for the others: top-dose activity change, negative = inhibition, usual class: inhibitors; Lassa virus pseudotype entry inhibition, cell reporter; calls by dose curve; tested in HEK293 cells; further: potency means the concentration at half of the fitted maximal effect; nearly all actives have a fitted effect of over 50% in size
# Starred values were filed as active, the others as inactive; ? = inconclusive; / = no result shown; [ ] = dose if it differs, or a comment. On the % scale 0 is the no-effect control and ±100 the full control effect.
SMILES,HCV inh,Marburg entry inh,HCMV antiviral,FMDV antiviral,Lassa entry inh
O=C(NCc1ccccc1)c1ccc2c(c1)N(Cc1ccc(F)cc1)CCS2,/,?,-22.3,1.0%,?
Cc1cc(C)nc(SCc2nnc(SCC(=O)Nc3nc(-c4ccccc4)cs3)n2C)n1,?,-17.6%,113.2,?,2.3%
CCN(C(=O)c1cc2c(Cl)nc3ccc(C)cc3c2s1)c1cc(OC)ccc1OC,/,4.0%[46.1 µM],-35.5,?,?
CN1C(=O)[C@H](Cc2ccc([N+](=O)[O-])cc2)NC1=S,1.1%,0.5%[46.1 µM],-72.0*,4.8%,?
COc1ccccc1N(Cc1ccccc1)S(=O)(=O)c1cccc(C(=O)Nc2cc(C)ccn2)c1,?,?,-89.9*,?,?
O=C1Nc2ccccc2C1Cc1ccc(Br)cc1 (stereo not drawn),/,-2.3%[46.1 µM],-29.3,-8.4%,-8.7%[46.1 µM]
COCCN(C(=O)Cc1cccs1)C(C(=O)NCc1ccc(OC)cc1)c1ccc(OC)cc1 (stereo not drawn),7.4%,0.1%,25.2,/,?
CCC(=O)N1CCN(c2ccc(Cl)cc2NC(=O)c2ccc3c(c2)OCCO3)CC1,-10.0%,-3.6%,-61.2*,-27.0%,13.0%
CCCN(C(=O)COc1cc(=O)n(CC)c2ccccc12)c1ccc(C(C)C)cc1,/,-18.2%[46.1 µM],-102.1*,?,-23.9%[46.1 µM]
CC(=O)N1CCN(c2ccc(NC(=O)c3ccc(Cl)cc3)cc2)CC1,7.1%,/,-17.8,2.1%,/
COc1ccc(N(CC(=O)Nc2ccc3c(c2)OCO3)S(=O)(=O)c2ccc(F)cc2)cc1,?,-7.0%,-76.0*,23.9%,-9.1%
C=CCOC(=O)C1=C(C)N=C2SCCC(=O)N2C1/C=C/c1ccccc1 (stereo not drawn),?,/,-103.2*,1.0%,/
CCc1ccc2nc(SCC(=O)N3CCCCC3)c(C#N)cc2c1,?,?,0.6,4.8%,?
COc1cccc(S(=O)(=O)NCc2ccc(C(=O)Nc3cccc(Cl)c3)cc2)c1,10µM*,?,-11.9,25.1µM*,?
COc1cnc(-c2ccccn2)nc1Sc1ccccc1,6.31µM*,?,-99.5*,0.0%,-20.0%
COc1cc(NC(=O)N2CCC(CN3CCOCC3)CC2)cc(OC)c1OC,/,/,21.3,-12.4%,-9.8%[46.1 µM]
Cc1csc(N(C(=O)c2cccc(S(=O)(=O)N3CCCC3)c2)c2ccccc2)n1,-44.0%,-16.8%,-16.2,?,-4.6%
COc1cc(C2c3c(-c4c(C)cc(C)cc4O)n[nH]c3C(=O)N2CCCOC(C)C)cc(OC)c1OC (stereo not drawn),/,?,1.7,7.2%,?
COc1ccc(C(=O)NCc2nnc(SC)n2-c2ccccc2C)c(OC)c1OC,/,/,/,-17.7%,/
NC(=O)CSc1nnnn1-c1cccc(Cl)c1,32.8%,15.0%,1.0,-18.3%,4.2%
CCC[C@H]1[C@@H](NS(=O)(=O)c2ccccc2)CC[C@@]23CCCN2C(=O)CCC[C@@H]13,/,/,-10.2,/,/
FC(F)(F)c1ccccc1-c1ccc2ncnc(N3CCOCC3)c2c1,/,/,/,-46.8%,/
C[C@H](NC(=O)c1[nH]cnc1C(=O)Nc1ccc(CNC(=O)OC(C)(C)C)cc1)C(=O)OCc1ccccc1,?,/,19.8,17.8µM*,/
CC12CC(c3ccccc3O1)N(C(=O)c1ccco1)C(=S)N2c1ccc(F)cc1 (stereo not drawn),2.82µM*,?,58.7,0.0%,?
CCN1CCN(/C=N/c2nc3c(s2)CCCC3)CC1,?,5.8µM*,-68.9*,/,?
SMILES,HCV inh,Marburg entry inh,HCMV antiviral,FMDV antiviral,Lassa entry inh
Cc1ccc(S(=O)(=O)N(C)C)cc1NC(=O)CN1CCN(Cc2ccccc2)CC1,26.0%,?,-18.2,-22.2%,-10.5%
CCN(CC)c1ccc(/C=C(\C#N)c2ccccn2)cc1,14.1µM*,?,/,-44.1%,5.8µM*
COc1ccc(S(=O)(=O)NCc2ccc(C(=O)NCc3cccnc3)cc2)cc1,/,/,40.4,/,/
CCOC(=O)c1ccc2[nH]c3c(c2c1)CCCC3O (stereo not drawn),10µM*,22.7%[46.1 µM],-6.2,41.1%,-23.1%
C#CCNC(=O)[C@H]1C=C(OC)C(=O)C[C@H]2c3ccccc3C[C@]12C,/,8.0%[14.2 µM],/,/,/
CCC(C)S(=O)(=O)c1oc(-c2cccs2)nc1S(=O)(=O)c1ccccc1 (stereo not drawn),/,?,-102.1*,28.2µM*,?
Cc1ccc(S(=O)(=O)n2nc(-c3ccco3)nc2NCc2ccccc2Cl)cc1,/,3.0%[46.1 µM],7.6,71.5%,11.7%[46.1 µM]
COc1ccc(OC)c(C2=NOC(C(=O)N3CCCc4ccccc43)C2)c1 (stereo not drawn),?,17.3%,-60.0*,-3.7%,3.9%
O=C(CSc1nnc(-c2cccnc2)n1Cc1ccco1)Nc1nc(-c2ccc(F)cc2)cs1,25.1µM*,?,-74.2*,20µM*,-6.6%
CN(CCNC(=O)C1CC(=O)N(c2ccc(F)c(Cl)c2)C1)Cc1ccccc1 (stereo not drawn),-28.8%,-28.1%,-67.3*,/,-0.6%
Cc1ccc(C(=O)NCc2ccc(N(C)C)cc2)cc1NC(=O)c1nsc2ccccc12,/,/,33.2,0.7%,5.01µM*
O=C(Cn1c(=O)n(Cc2nc(-c3ccccc3)no2)c(=O)c2ccccc21)Nc1cccc(Cl)c1,/,/,-3.5,?,-0.9%[46.1 µM]
CCCOc1ccc(C(=O)Nc2ccc(NC(=O)c3ccccc3)c(C)c2)cc1,/,/,-24.4,-6.9%,-19.1%[46.1 µM]
CCC(=O)N1CCCc2cc(S(=O)(=O)N3CCN(c4ccccc4F)CC3)ccc21,12.6µM*,/,?,?,/
CC1CCCN(S(=O)(=O)c2ccc([N+](=O)[O-])cc2)C1 (stereo not drawn),-4.8%,/,-26.6,-10.8%,/
CCOc1cnc(-c2c(-c3c(Cl)cccc3Cl)noc2C)o1,-19.4%,?,-60.9*,-19.2%,?
COc1cccc(-c2cc(NC=O)c3ncc(-c4cccc(C(=O)NCCN(C)C)c4)n3c2)c1,/,/,-32.7,-15.9%,/
CN(C)CCNC(=O)c1cccc(-c2cnc3c(NC=O)cc(-c4ccc(S(C)(=O)=O)cc4)cn23)c1,/,/,-65.8*,6.0%,/
COc1ccc(CCNC(=O)CCCn2c(=O)c3ccccc3n(CC(=O)Nc3ccc(C)cc3Cl)c2=O)cc1OC,/,-13.5%[46.1 µM],-38.5,-26.3%,?
N#Cc1ccc(-c2csc(NNC(=O)c3ccc(Br)cc3)n2)cc1,8.91µM*,?,-105.6*,-23.4%,-20.7%
Nc1cc(-c2ccc(OC(F)(F)F)cc2)nn1-c1ccc(Cl)c(Cl)c1,-0.5%,4.2%,-65.6*,-6.5%,?
CC(C)c1ccc(NC(=O)[C@H](Cc2c[nH]c3ccccc23)NC(=O)[C@@H]2Cc3ccccc3CN2)cc1,4.47µM*,/,/,2.7%,/
